Compound activity deposited in PubChem by National Center for Advancing Translational Sciences (NCATS).
An excerpt weighted towards active compounds, which were near 2.9% of everything screened.
DRD3 antagonist: blocks the human D3 dopamine receptor | D3R cells, DiscoveRx beta-arrestin luminescence, antagonist mode; stronger effect = lower value | max response, negative = inhibition, % | 360,000 compounds, 2.5% hits | AID 652054; in the data active = max response below about -50%; inconclusive = no clear call, values can overlap the other calls
Target sequence (P35462 whole entry, looked up): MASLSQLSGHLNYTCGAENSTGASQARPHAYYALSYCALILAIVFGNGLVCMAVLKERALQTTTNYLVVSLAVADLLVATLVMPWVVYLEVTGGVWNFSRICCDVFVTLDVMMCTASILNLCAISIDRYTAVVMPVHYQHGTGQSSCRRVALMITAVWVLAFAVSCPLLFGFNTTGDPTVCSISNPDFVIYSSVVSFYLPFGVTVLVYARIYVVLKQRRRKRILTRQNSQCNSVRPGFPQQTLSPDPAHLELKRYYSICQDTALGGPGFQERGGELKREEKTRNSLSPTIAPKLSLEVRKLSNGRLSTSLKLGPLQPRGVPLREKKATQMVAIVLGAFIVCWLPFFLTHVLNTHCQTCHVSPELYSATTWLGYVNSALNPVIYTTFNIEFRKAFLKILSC
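Cells expressing the human receptor were seeded at 1500 cells/well, incubated overnight at 37 degrees C in 5% CO2, then exposed to library compounds with dopamine controls for 90 minutes at 37 degrees C before luminescent detection.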
IDH1 R132H inh: human IDH1 R132H inhibition. IDH1-R132H enzyme, NADPH consumption, diaphorase/resazurin fluorescence. Potency, µM (series often up to 76.6 µM), usual class: inhibitors. 390,000 compounds, 0.093% hits. O75874. AID 602179; also: nearly all actives have a fitted effect of over 65% in size
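IDH1-R132H (0.5 ug/mL dispensed) in pH 7.5 Tris buffer was preincubated 30 min with compound, then given a substrate mix of 0.016 mM NADPH and 2 mM alpha-KG for 80 min at room temperature; remaining NADPH was read by diaphorase/resazurin fluorescence.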
Integrin act MD: activators of alpha7 integrin expression for muscular dystrophy | alpha7betagal myoblasts, beta-gal FDG fluorescence, 48 h | Potency, µM (top dose mostly 38.3 µM), actives largely listed as activators | 350,000 compounds, 0.064% hits | AID 624291; also: nearly all actives have a fitted effect of over 60% in size
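Alpha7betagal+/- myoblasts (passage 13) were plated 16-24 hr, then exposed to compounds (1:260 dilution of DMSO stock) for 48 hours at 37C. After MPER lysis, β-galactosidase reporter activity was read as FDG fluorescence (ex 480/em 540) after 30 minutes.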
B2AR arrestin: agonists driving beta-arrestin recruitment to human beta2-adrenergic receptor. P07550. beta-arrestin recruitment to beta2AR, cell-based reporter. Potency, µM (series often up to 46.1 µM), hits mostly activators. 330,000 compounds, 0.02% hits. AID 492947; also: nearly all actives have a fitted effect of over 65% in size
D3 ag: D3 dopamine receptor (human) agonism. P35462. D3R DiscoveRx beta-arrestin cells, luminescence, 90 min. max activation, %. 410,000 compounds, 0.58% hits; in the data active = max activation above about 30%
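Agonist-mode cell screen: cells plated at 1500/well and incubated overnight at 37 °C, then exposed to library compounds for 90 min at 37 °C. Detection reagent was added for 30–60 min at room temperature, and luminescence was read.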
A number is an active result; – = inactive; ? = inconclusive; · = no result shown; ! = a repeat was not active; [ ] = another dose, or the depositor's remark. Unless noted, calls follow the shape of the dose curve; as a rule, active = well fitted curve in the direction sought with a large enough effect; inconclusive = small, poorly fitted or top-dose-only effect, or another doubt; inactive = no such curve, though single readings can be large; an effect the other way counts as inactive or inconclusive.

SMILES	DRD3 antagonist	IDH1 R132H inh	Integrin act MD	B2AR arrestin	D3 ag
COC(=O)[C@H](CCSC)NC(=O)Cn1ccc(NC(=O)OCc2ccccc2)nc1=O	–	–	–	–	–
CN(C)CCOCCOc1ccc(Cl)cc1Br	-76	–	–	–	–
CCC(C)n1c(=N)c(C(=O)NCc2ccccc2)cc2c(=O)n3cc(C)ccc3nc21 (configuration not stated)	·	–	·	·	–
CCOC(=O)C1=C(CC)Nc2ccccc2N=C1NC(=O)c1ccc(OC)c(S(=O)(=O)N2CCCCC2C)c1 (configuration not stated)	–	–	14µM	–	–
COc1ccccc1NS(=O)(=O)c1cccc(C(=O)NCC(c2cccs2)N(C)C)c1 (configuration not stated)	-85	–	?	·	–
CC(C)C[C@H]1CN([C@@H](Cc2ccccc2)CN2CCC[C@H]2CN2C(=O)C(=O)NC[C@@H]2Cc2ccccc2)C(=O)C(=O)N1CCc1ccccc1	–	·	·	·	–
CCc1c(C2(O)CCCCC2)[nH]c2cc(C(F)(F)F)ccc12	–	–	–	–	–
NC(=NCCCCCCN=C(N)/N=C(\N)Nc1ccc(Cl)cc1)/N=C(\N)Nc1ccc(Cl)cc1	-51!	–	·	–	–
Cc1ccc(-n2ncc3c(NCCc4ccccc4)ncnc32)cc1Cl	·	–	·	·	37
COc1ccc(NC(=O)C2Cc3c(-c4cccc(NC(C)=O)c4)ccnc3O2)cc1 (configuration not stated)	-58	·	·	·	–
FC(F)(F)c1cccc(-c2nnn3c2nc(NC2CCCCC2)c2ccccc23)c1	·	–	·	·	–
C#CC(=O)N(c1ccc(OC)c(OC)c1)C(C(=O)NC1CCCC1)c1cccs1 (configuration not stated)	-72.3	–	?	–	–
O=C(Oc1cccc2cccnc12)c1ccc2c(c1)OCCO2	-84.4	–	–	?	–
COc1ccc(Cl)cc1NC(=O)NCCN1CCCCC1	?	–	–	–	–
Cc1ccc(NC(=O)C2CCCN(c3nnc(-n4c(C)ccc4C)s3)C2)cc1Cl (configuration not stated)	·	·	·	·	–
CCOc1cc(Br)c(Br)c(C=Nc2ccc(NC(C)=O)cc2)c1O	-99.6	–	–	–	–
COc1ccc(CNC(=O)c2nc(S(=O)(=O)Cc3ccccc3)ncc2Cl)cc1	-97	?	–	–	–
COc1ccc(/C=N/NC(=O)CCn2c3ccccc3c3ccccc32)cc1OC	–	–	–	–	–
CCn1c(N)nc2c1c(=O)n(C)c(=O)n2C	–	–	–	–	–
COc1ccccc1N1CCN(Cc2ccc(C(=O)O)cc2)CC1	–	–	–	–	–
N#Cc1c(-c2ccccc2)cc(-c2cccs2)nc1SCC(=O)O	-55	–	–	–	–
CNCc1ccccc1Sc1cc(O)ccc1O	-55.0	–	–	?	–
CCOc1ccc(NC(=O)c2ccc(NC(=S)NC3CCCCC3)cc2)cc1	-68	–	–	–	–
COc1cccc(C(=O)Nn2cnnc2)c1	–	–	–	–	30.5
CC(=O)Nc1ccc(C2=NNC(=Nc3cccc(S(=O)(=O)N(C)C)c3)SC2)cc1	–	41µM	–	–	–
SMILES	DRD3 antagonist	IDH1 R132H inh	Integrin act MD	B2AR arrestin	D3 ag
COc1ccc(NC(=O)c2cc(-c3ccc(F)cc3C)n[nH]2)cc1OC	–	·	·	·	–
c1ccc(Cn2ccnc2SCc2nnc(-c3ccccc3)o2)cc1	–	–	–	·	32.3
CC(C)CNC(=S)NNC(=O)c1csc2c1CCC(C)C2 (configuration not stated)	-55	–	–[7.66 µM]	–	–
COc1cccc(N2CCN(c3ncnc4c3cnn4-c3ccc(C)cc3C)CC2)c1	–	–	–	–	39
CCCOc1ccc(NC(=O)CC2C(=O)N(c3cccc(C)c3)C(=O)N2CCc2ccncc2)cc1 (configuration not stated)	·	–	·	·	–
Cc1cc(C)c(S(=O)(=O)NCc2ccc3c(c2)CCN3C(=O)c2ccccc2)c(C)c1	·	–	·	·	–
O=C(NOC[C@H](O)CO)c1ccc(F)c(F)c1Nc1ccc(I)cc1F	·	·	·	·	–
CC(=O)/C=C/n1c(=S)oc2ccccc21	-85	–	?	?	–
COc1cccc(/C=N/Nc2nc(Nc3ccc([N+](=O)[O-])cc3)nc(N3CCCC3)n2)c1O	-119.4	–	–	–	–
Cc1ccc(-n2c(SCC(=O)N3CCOCC3)nnc2-c2ccncc2)cc1	-76	–	–	–	–
Cc1cc(C)cc(OCC(=O)Nc2ccc(N3CCN(C(=O)c4ccco4)CC3)cc2)c1	–	–	–	–	37
O=C1c2ccccc2-c2onc3c(NCCO)cc(NC4CCCCC4)c1c23	·	–	·	·	–
O=C(NC(=S)NCCC1=CCCCC1)c1cccnc1	–	–	–	–	–
CCOC(=O)C1=C(O)/C(=C/c2ccc(OCC(=O)O)c(OCC)c2)SC1=Nc1ccc(C)cc1	?	?	–	–	–
CC1CN(CCOCCSc2ccc(Cl)cc2)CC(C)O1 (configuration not stated)	-64	–	?	–	–
CSc1ccc(Cl)c(C(=O)NCCCn2ccnc2)c1	–	–	–	–	–
CC(C)(C)OC(=O)C[C@@H]1C/C=C\C[C@H](CC(=O)N(CCO)Cc2ccccc2)C(=O)N2CCC[C@H]2COC1=O	–	–	–	–	–
Cc1ccc(C(=O)NCCN2CCN(C(=O)c3ccc(C)c(C)c3)CC2)cc1C	-98.2	–	–	–	–
Cc1cc(C)cc(Cn2cc(CN3CC(N4CCCC4)CS3(=O)=O)nn2)c1 (configuration not stated)	–	·	·	·	–
O=C(c1cc(S(=O)(=O)N2CCCC2)c[nH]1)N1CCN(c2cccc(Cl)c2)CC1	·	–	·	·	–
FC(F)(F)c1ccccc1Cc1c(-c2ccc(Cl)cc2)nc2ccc(Cl)cn12	–	·	·	·	–
C=C1C(=O)c2sccc2C(c2ccc(OC)c(OC)c2)C1COC(C)=O (configuration not stated)	-116	?	–	·	–
CN(C)CCCN1c2ccccc2Sc2ccc(C(F)(F)F)cc21	-97	·	·	–	–
CCOC(=O)c1sc2nc(C)nc(NCCc3ccccn3)c2c1C	–	–	–	–	–
O=c1c2ccccc2nc2n1CCS2	–	–	–	–	–
SMILES	DRD3 antagonist	IDH1 R132H inh	Integrin act MD	B2AR arrestin	D3 ag
O=c1oc(-c2ccco2)nc2ccccc12	-57	–	–	–	–
CN1CCN(C2Cc3ccc(F)cc3Sc3cc(F)c(Cl)cc32)CC1 (configuration not stated)	-105	–	–	·	–
Cc1ccccc1-n1c(SCC(=O)Nc2ccccc2Cl)nc2n[nH]c(C)c2c1=N	–	?	–	–	–
O=C(Nc1ccccc1C(=O)OCc1cc(=O)n2c3c(sc2n1)CCCC3)c1ccc(F)cc1	·	–	·	·	–
Cc1ccc(-n2nc(CO)c(C(=O)NC(C)CCCc3ccccc3)n2)cc1C (configuration not stated)	·	–	·	·	–
COc1cccc2cc(C(=O)OCC(=O)NC3CCCC(C)C3C)c(=O)oc12 (configuration not stated)	–	–	–	–	82
